Experimental data reported in PubChem BioAssay (NCI).
Compounds without any hit were thinned out: in the full panel of roughly 79,000, 15% have a hit. Cut-off read from the data, not from the text of the source: active = growth inhibition above about 70%; inactive = the rest.

Tests used:
[1] = NCI Yeast Anticancer Drug Screen. Data for the rad50 strain (AID 155);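 note: 0% = growth of vehicle-only cultures of the same strain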; details: S. cerevisiae rad50 strain growth inhibition; at 50.0 µM; active compounds read high
Summary of the method: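 Growth of the mutant yeast was measured after compound exposure and referenced to vehicle-treated cultures.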

[2] = NCI Yeast Anticancer Drug Screen. Data for the mec2-1 strain (AID 157); details: S. cerevisiae mec2-1 strain, at 50.0 µM, active compounds read high
Summary of the method: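 Growth inhibition is read against vehicle-treated controls after compound exposure of the mec2-1 yeast strain, which is defective in DNA damage repair or cell cycle control.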

[3] = NCI Yeast Anticancer Drug Screen. Data for the sgs1 mgt1 strain (AID 161);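 note: 0% = growth of cultures given vehicle only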; details: S. cerevisiae sgs1 mgt1 strain, at 50.0 µM, active compounds read high
Summary of the method: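 Growth of a repair-deficient yeast mutant was monitored after compound treatment and expressed as inhibition relative to vehicle-treated cultures.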

[4] = NCI Yeast Anticancer Drug Screen. Data for the cln2 rad14 strain (AID 165);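 note: 0% = growth equal to vehicle treated cultures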; details: S. cerevisiae cln2 rad14 strain, at 50.0 µM, active compounds read high
Summary of the method: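 Growth inhibition, relative to vehicle-treated controls, is the read-out. The test organism is a yeast strain with defined genetic alterations, cln2 rad14.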

[5] = NCI Yeast Anticancer Drug Screen. Data for the bub3 strain (AID 167); details: S. cerevisiae bub3 mutant strain, at 50.0 µM, active compounds read high
Summary of the method: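 Whole-cell yeast assay. The mutant strain was incubated with compounds, and growth inhibition was determined by comparison with vehicle-treated cells.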

[6] = NCI Yeast Anticancer Drug Screen. Data for the mlh1 rad18 strain (AID 175); details: S. cerevisiae mlh1 rad18 strain growth inhibition; at 50.0 µM; active compounds read high
Summary of the method: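 Cells of a genetically altered yeast strain, deficient in DNA damage repair, were treated with compound. Their growth was then compared with that of vehicle-treated cultures to give inhibition.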

Measured: growth inhibition

Cc1nc(N)[nH]c(=O)c1CCCN=Cc1ccc([N+](=O)[O-])cc1
inactive: [1] 4.3% | [2] 6% | [3] 14.4% | [4] 7.7% | [5] 31.6% | [6] 29.9%

Cn1c(=O)cc(NC2OC(CO)C(O)C(O)C2O)[nH]c1=O (stereo not given)
inactive: [1] 2.1% | [2] -3.3% | [3] 24.8% | [4] -5.3% | [5] 0.75% | [6] 11.5%

C=C(Nc1ccc([N+](=O)[O-])cc1[N+](=O)[O-])c1c/c(=N\NC(N)=S)c2ccccc2o1
inactive: [1] 25.1% | [2] -16% | [3] -3.85% | [4] 15.6% | [5] 16.4% | [6] 6.45%

CCC(=O)Cc1cnccn1
inactive: [1] -47.1% | [2] -32.5% | [3] -12.3% | [4] -10.1% | [5] -9.15% | [6] -12.4%

CN(C)Cc1c(-c2ccc(Br)cc2)oc(-c2ccc(Br)cc2)c1Br
inactive: [1] -31.1% | [2] -8.7% | [3] -13.9% | [4] -10.4% | [5] 4.5% | [6] 7.2%

CC1=NN(C(=O)Nc2ccccc2)C(=O)C2CCC(=O)N12 (stereo not given)
inactive: [1] -6.3% | [2] -4.55% | [3] -3.55% | [4] 3.85% | [5] -1% | [6] -8.1%

S=C1CSc2c(ccc3ccccc23)N1
inactive: [1] -30.8% | [2] -14.8% | [3] 19.2% | [4] 4.95% | [5] 19.9% | [6] -9.4%

O=C1OC(C(O)CO)C(C(O)CO)OC1=O (stereo not given)
inactive: [1] -9.3% | [2] -15.6% | [3] -39.5% | [4] -7.35% | [5] -12.3% | [6] 1.6%

O=C(O)CCc1c[nH]c2ccccc12
inactive: [1] 10.2% | [2] 1.15% | [3] 31.8% | [4] -55.4% | [5] -7.95% | [6] 18.5%

COc1cc([N+](=O)[O-])cc2c1OC1(C=C2)Oc2ccccc2N1C (stereo not given)
inactive: [1] -36.1% | [2] -25.9% | [3] -16.3% | [4] -16.8% | [5] -22.9% | [6] -17.9%

N#CC1(N(O)C(=O)Nc2ccccc2)CCCCC1
inactive: [1] 5.55% | [2] -10.3% | [3] -0.4% | [4] -7.05% | [5] 5.8% | [6] -13.1%

O=C(CC(O)(C(F)(F)F)C(F)(F)F)c1cccc(S(=O)(=O)N2CCOCC2)c1
inactive: [1] 7.05% | [2] 5.9% | [3] 8.5% | [4] 8.05% | [5] 0.6% | [6] 22.8%

O=[N+]([O-])c1cc(C=NCCCCCCN=Cc2ccc(Cl)c([N+](=O)[O-])c2)ccc1Cl
inactive: [1] 6.9% | [2] -3.85% | [3] -9.75% | [4] -19.3% | [5] 4.35% | [6] -0.9%

O=C(Nc1cccc2c1C(=O)c1c(NC(=O)c3ccccc3)ccc(Nc3cccc4c3C(=O)c3ccccc3C4=O)c1C2=O)c1ccccc1
inactive: [1] 8.05% | [2] -2.65% | [3] 0.9% | [4] 10% | [5] 9.05% | [6] 3.45%

NNC(=O)c1ccccc1O
inactive: [1] 36% | [2] 14.4% | [3] 15.5% | [4] -12.3% | [5] 13.4% | [6] 62%

Cc1ccc(O)c2occ(C)c12
inactive: [1] 17.7% | [2] 12.1% | [3] 10.5% | [4] 36.9% | [5] -2.8% | [6] 39.5%

CC(C)C(NC(=O)OC(c1ccccc1)c1ccccc1)C(=O)NC(CSC(c1ccccc1)(c1ccccc1)c1ccccc1)C(=O)NCC(=O)OCc1ccccc1 (stereo not given)
inactive: [1] 4.45% | [2] 5.75% | [3] 4.55% | [4] -19.1% | [5] -10.8% | [6] 27.2%

CC(C)CC1NC(=S)N(c2ccccc2)C1=O (stereo not given)
inactive: [1] -11% | [2] -18.4% | [3] -13.7% | [4] -10.1% | [5] -8.05% | [6] -24.7%

Cn1c(=O)c2c(-c3ccccc3)cc(-c3ccccc3)nc2n(C)c1=O
inactive: [1] -18.8% | [2] -16.1% | [3] 1.95% | [4] -30.7% | [5] -10.7% | [6] -21.4%

CC12CCC(=O)C=C1CCC1C2CCC2(C)C(C(=O)Cn3c(=O)[nH]cc(F)c3=O)CCC12 (stereo not given)
inactive: [1] 19.9% | [2] 1.85% | [3] 25.9% | [4] 8.85% | [5] 6.55% | [6] 11%

O=C(c1ccccc1)C1CCC(C(=O)c2ccccc2)C1=O (stereo not given)
inactive: [1] 15.8% | [2] 14.3% | [3] -8% | [4] 17.9% | [5] 7.3% | [6] -17.2%

CC1OC(OC2C(Oc3cc(O)c4c(c3)O[C@H](c3ccc(O)cc3)CC4=O)OC(CO)C(O)C2O)C(O)C(O)C1O (stereo not given in full)
inactive: [1] 5.65% | [2] -12% | [3] -5.65% | [4] -3.6% | [5] -0.1% | [6] -46.2%

CCCCNC(=O)C1C(=O)N(CCCC)C(=O)/C1=N\N (stereo not given)
inactive: [1] -1.45% | [2] 26.4% | [3] 8.5% | [4] 56.3% | [5] 0.35% | [6] 12.8%

CC(C)(C)N[P+](Cc1ccc(C[P+](NC(C)(C)C)(NC(C)(C)C)c2ccccc2)cc1)(NC(C)(C)C)c1ccccc1
inactive: [1] -3.05% | [2] -10.1% | [3] -0.9% | [4] -13.5% | [5] -2.1% | [6] 5.45%

CCN(CC)c1ccc(NC(=S)Nc2cccc(C(F)(F)F)c2)c(C)c1
inactive: [1] 35.9% | [2] 21.6% | [3] 52.2% | [4] 1.9% | [5] 2.45% | [6] 19.2%

CC(C)N(C(=O)C12C3C4C5(C(=O)O)C(C1C35I)C42C(=O)O)C(C)C (stereo not given)
inactive: [1] -5.25% | [2] 11.1% | [3] -13.3% | [4] 13.7% | [5] -10.4% | [6] -4.1%

CC(C)N(CC(c1ccccc1)C(O)(c1ccccc1)c1ccccc1)C(C)C (stereo not given)
inactive: [1] 16.1% | [2] 8% | [3] 17.5% | [4] 26.8% | [5] -0.75% | [6] 32.3%

COc1ccc2ccccc2c1NC(C)=O
inactive: [1] 0.2% | [2] 5.95% | [3] -0.7% | [4] -21.8% | [5] -1.6% | [6] -10.5%

Nc1ccc2c(=O)[nH][nH]c2c1
inactive: [1] -26.6% | [2] -40.5% | [3] -25% | [4] 10.8% | [5] -25.2% | [6] -9.2%

COc1ccc(-c2cc(C)cc(O)c2)c(OC)c1OC
inactive: [1] 7.5% | [2] 6.2% | [3] 21.4% | [4] -8.2% | [5] -9.3% | [6] -11.3%

CCCOC(=O)c1ccccc1C(=O)OC1CCCCC1
inactive: [1] 8% | [2] -2.05% | [3] 9.2% | [4] -18% | [5] -2.4% | [6] -8.65%

CCN1C(=O)NC(C)(c2ccccc2)C1=O (stereo not given)
inactive: [1] -2.9% | [2] 3.35% | [3] -3.45% | [4] -11.3% | [5] 10.1% | [6] 2.1%

C=C1C(=O)O[C@H]2[C@H]1[C@@H](OC(=O)C=C(C)C)CC1=C[C@@H](C[C@@]3(C)O[C@@H]23)OC1=O
inactive: [1] -7.45% | [2] -7.55% | [3] 7.4% | [4] 9.85% | [5] -2.6% | [6] 7.85%

CCCCNCC#N
inactive: [1] 20.4% | [2] -10.7% | [3] -0.85% | [4] 7.4% | [5] 5.15% | [6] 3.95%

CCCCNS(=O)(=O)c1ccccc1
inactive: [1] 7.95% | [2] -18.1% | [3] -59.6% | [4] 9.65% | [5] 1.6% | [6] 20.4%

CCN(CC)Cc1ccccc1CO
inactive: [1] 3.05% | [2] 6.15% | [3] 2.2% | [4] 9.75% | [5] 9.6% | [6] 0.5%

O=C1C=C(O)C(=C/C=C/C=C/c2c(O)cc(O)cc2O)C(O)=C1
inactive: [1] -12.4% | [2] -13.6% | [3] -2.65% | [4] 10.2% | [5] 6.65% | [6] -5.7%

C[NH-].C[NH-].C[NH-].C[NH-].O=C(O)c1cc(C(=O)O)c(C(=O)O)cc1C(=O)O.[Pt+2].[Pt+2]
inactive: [1] -6.25% | [2] -2.6% | [3] -2.05% | [4] -36% | [5] 0.55% | [6] 13.3%

CC(=O)Nc1ccc(S(=O)(=O)SC(F)(F)F)cc1
inactive: [1] 0.8% | [2] 7.25% | [3] 17.4% | [4] 24.7% | [5] 8.85% | [6] 13.7%

Cc1ccc(/C=C/C(=O)/C=C/c2ccc(C)cc2)cc1
inactive: [1] 9.05% | [2] 9.25% | [3] 15.6% | [4] -2.6% | [5] 23.6% | [6] 18.7%
